Only some compounds are listed: those with a hit (about 4.1% of all), similar ones and a draw of the others.
ssDAF-12 act: S. stercoralis DAF-12 activation, primary screen | HEK293 ssDAF-12/GRIP1 lit1-tk-luc reporter, luminescence; % of 3 µM dafachronic acid response | activation, % at 6.8 µM | hit rate 1% among 370,000;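 active = activation above the mean over all tested compounds plus 3 SD, cut at about 0.9% in these data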;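 note: 0% = DMSO-only wells and 100% = 3 µM delta7-dafachronic acid wells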
hgDAF12 agonist: agonists of H. glycines DAF-12 nuclear receptor | AID 687014 | activation, % at 6.8 µM | hit rate 1.8% among 370,000 | HEK293 GAL4-hgDAF12 UAS-luciferase reporter, agonist luminescence; normalized to butyrate control;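 active = activation above a cutoff set at the mean of all screened compounds plus 3 SD, cut at about 10% in these data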;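 note: 0% = DMSO wells and 100% = sodium butyrate wells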
DAX1 inh-1: inhibitors of DAX1 repression of SF-1 activated StAR promoter | hit rate 1.1% among 370,000 | inhibition, % at 6.8 µM | HEK293T StAR-luciferase reporter, SF-1/DAX-1 repression relief;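 active = inhibition above the mean over all tested compounds plus 3 SD, cut at about 3.6% in these data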;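 note: 0% = DAX-1 cells with DMSO and 100% = cells lacking DAX-1 with DMSO; higher inhibition means more luminescence from relief of DAX-1 repression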
hcDAF12 agonist: H. contortus DAF-12 activation, primary screen; hit rate 1.4% among 370,000; HEK293 hcDAF-12 lit1-tk-luc reporter, luminescence; 0% DMSO, 100% Δ7-dafachronic acid; activation, % at 6.8 µM;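 active = activation above the mean of all tested compounds plus 3 SD, cut at about 5.5% in these data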;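 note: 100% = response to 3 µM Δ7-dafachronic acid high control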
DAX1 inh-2: inhibitors of human orphan nuclear receptor DAX1 (NR0B1). AID 504766. inhibition, % at 6.75 µM. HEK293 Gal4-DAX1 luciferase reporter, luminescence. hit rate 0.99% among 340,000;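 active = inhibition above the mean over all tested compounds plus 3 SD, cut at about 4.2% in these data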;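 note: 0% = DAX1-transfected cells with DMSO and 100% = empty-vector control cells with DMSO; inhibition shows as a rise in luminescence from relieved DAX1 repression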
Target sequence (P51843 207-470 limits assumed): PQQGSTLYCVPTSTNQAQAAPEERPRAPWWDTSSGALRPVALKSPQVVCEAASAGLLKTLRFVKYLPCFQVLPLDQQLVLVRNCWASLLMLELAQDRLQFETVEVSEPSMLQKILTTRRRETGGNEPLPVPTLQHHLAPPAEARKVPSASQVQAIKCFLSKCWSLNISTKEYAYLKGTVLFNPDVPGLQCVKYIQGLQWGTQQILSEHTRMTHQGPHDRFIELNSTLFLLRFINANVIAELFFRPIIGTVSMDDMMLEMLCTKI
DAX1 conf: NR0B1 (human) inhibition, confirmation; shares compounds with DAX1 inh-1; HEK293T StAR-promoter luciferase reporter, SF-1/DAX-1 repression; inhibition, % at 6.8 µM; hit rate 87% among 2,400; AID 652134;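 active = inhibition above the average of every tested compound plus 3 SD, cut at about 3.8% in these data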;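 note: 0% = DAX-1 cells with DMSO and 100% = no DAX-1 control cells with DMSO; active compounds raise luminescence by relieving repression of the StAR reporter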
SF1 AF2mut Luc: nonselective inhibitor or artifact in SF-1 mutant DAX1 counter-screen; hit rate 78% among 2,400; HEK293 StAR-luciferase, SF-1 AF2 mutant, luminescence; shares compounds with DAX1 inh-1; inhibition, % at 6.8 µM; AID 652136;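 active = inhibition above the mean of all tested compounds plus 3 SD, cut at about 3% in these data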;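 note: 0% = DAX-1 transfected cells with DMSO and 100% = cells without DAX-1 with DMSO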
LXRb hcDAF ctr: activates human LXR-beta, counter-screen for hcDAF-12 agonists; shares compounds with hcDAF12 agonist; HEK293 Gal4-LXR tk-luc reporter, luminescence, 24 h; normalized: DMSO 0%, positive control 100%; activation, % at 6.8 µM; 3,400 tested, under 10 active;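 active = mean percent activation of the reporter above a cutoff set as the average over tested compounds plus their standard deviation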
Target sequence (P55055 whole entry, looked up, the tested form may be a part): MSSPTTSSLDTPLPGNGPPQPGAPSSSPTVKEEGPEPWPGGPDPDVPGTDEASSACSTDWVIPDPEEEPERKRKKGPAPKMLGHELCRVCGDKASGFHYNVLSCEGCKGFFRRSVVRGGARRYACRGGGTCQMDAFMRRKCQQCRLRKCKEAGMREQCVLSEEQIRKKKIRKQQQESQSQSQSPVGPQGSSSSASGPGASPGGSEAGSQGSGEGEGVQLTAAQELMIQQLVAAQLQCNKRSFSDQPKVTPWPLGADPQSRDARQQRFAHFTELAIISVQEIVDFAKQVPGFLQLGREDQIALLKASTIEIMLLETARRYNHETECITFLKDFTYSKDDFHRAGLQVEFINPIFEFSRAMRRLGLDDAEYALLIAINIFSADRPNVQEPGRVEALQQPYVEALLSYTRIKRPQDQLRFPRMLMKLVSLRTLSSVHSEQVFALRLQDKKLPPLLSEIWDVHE
hcDAF12 conf: confirmation of H. contortus DAF-12 agonists | HEK293 hcDAF-12 lit1-tk-luc reporter, luminescence; % of Δ7-dafachronic acid response | shares compounds with hcDAF12 agonist | AID 743032 | activation, % at 6.8 µM | hit rate 61% among 3,400;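 active = mean activation across triplicate tests above the threshold derived from the earlier primary screen, cut at about 5.5% in these data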;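 note: 0% = DMSO only wells and 100% = 3 µM Δ7-dafachronic acid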
hgDAF12 ag: hgDAF-12 agonism, confirmation assay; shares compounds with hgDAF12 agonist; HEK293 GAL4-hgDAF12 luciferase reporter, agonist mode; percent of butyrate response; activation, % at 6.8 µM; hit rate 80% among 3,300;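 active = mean activation over triplicate wells above the hit cutoff derived from the earlier primary screen, cut at about 11% in these data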;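 note: 0% = DMSO low control and 100% = 2 mM sodium butyrate high control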
LXR ag 2: counter-screen for DAF-12 agonists: agonists of human LXR-beta; 3,300 tested, under 10 active; activation, % at 6.8 µM; HEK293 Gal4-LXR luciferase reporter, 24 h; shares compounds with hgDAF12 agonist; AID 743051;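 active = mean activation of the triplicate above a set limit carried over from the primary screen, none filed active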
Starred values were filed as active, the others as inactive.

How did CC1=C/C(=N\NC(=S)NCCc2ccccc2)CC(C)(C)C1 do in these assays?
ssDAF-12 act: -1; hgDAF12 agonist: 5; DAX1 inh-1: 2; hcDAF12 agonist: 5; DAX1 inh-2: 1

Results for NNC(=O)CSc1nc(-c2ccccc2)cn1-c1ccccc1 ?
ssDAF-12 act: -2; hgDAF12 agonist: -7; DAX1 inh-1: 0; hcDAF12 agonist: -2; DAX1 inh-2: -2

What do the screens show for `CCOC(=O)C1CSCCS(=O)(=O)N1Cc1ccccc1C` (stereo unspecified)?
ssDAF-12 act: -1; hgDAF12 agonist: -2; DAX1 inh-1: 0; hcDAF12 agonist: 1

How did Cc1ccc2nc(-c3ccc(NC(=O)CNC4CC4)cc3)sc2c1 do in these assays?
ssDAF-12 act: 2.4*; hgDAF12 agonist: 21*; DAX1 inh-1: 5.7*; hcDAF12 agonist: 5; DAX1 inh-2: 4; DAX1 conf: 14*; SF1 AF2mut Luc: 7.0*; hgDAF12 ag: 15*; LXR ag 2: 1

Results for Cc1cc(NS(=O)(=O)c2ccc(NC(=O)CSc3nnc(-c4cnccn4)n3-c3ccccc3)cc2)nc(C)n1 ?
ssDAF-12 act: -1; hgDAF12 agonist: 1; DAX1 inh-1: 0; hcDAF12 agonist: -1

What do the screens show for `Cc1cccc(-n2ncc3c(NC4CCCCC4)ncnc32)c1`?
ssDAF-12 act: 0; hgDAF12 agonist: 25*; DAX1 inh-1: 6.8*; hcDAF12 agonist: 7.8*; DAX1 inh-2: 1; DAX1 conf: 13*; SF1 AF2mut Luc: 7.5*; LXRb hcDAF ctr: 2; hcDAF12 conf: 6.2*; hgDAF12 ag: 12*; LXR ag 2: 1

What do the screens show for `Cc1cccc(/C=N/Nc2ccc3ccccc3n2)c1`?
ssDAF-12 act: -2; hgDAF12 agonist: -2; DAX1 inh-1: 1; hcDAF12 agonist: 3; DAX1 inh-2: -7

How did Oc1ccc(N=Nc2n[nH]c(-c3ccccc3)n2)cc1 do in these assays?
ssDAF-12 act: 1; hgDAF12 agonist: 15*; DAX1 inh-1: 7.1*; hcDAF12 agonist: 5; DAX1 inh-2: 0; DAX1 conf: 15*; SF1 AF2mut Luc: 9.2*; hgDAF12 ag: 17*; LXR ag 2: 1

Results for C=CCn1c(COc2ccccc2)nnc1SCc1ccc(C#N)cc1 ?
ssDAF-12 act: -1; hgDAF12 agonist: 0; DAX1 inh-1: -1; hcDAF12 agonist: -1; DAX1 inh-2: 0

How did COc1ccc(-c2csc(N3C(=O)CNC3=S)n2)cc1 do in these assays?
ssDAF-12 act: 1.1*; hgDAF12 agonist: 17*; DAX1 inh-1: 5.5*; hcDAF12 agonist: 8.2*; DAX1 inh-2: -2; DAX1 conf: 14*; SF1 AF2mut Luc: 6.6*; LXRb hcDAF ctr: 2; hcDAF12 conf: 8.8*; hgDAF12 ag: 16*; LXR ag 2: 1

Results for COc1cccc(CCNC(=O)CCc2nc(-c3ccccc3F)no2)c1 ?
ssDAF-12 act: -1; hgDAF12 agonist: 3; DAX1 inh-1: 0; hcDAF12 agonist: 0

How did CCOc1cccc(-c2cnc3cccnn23)c1 do in these assays?
ssDAF-12 act: 0; hgDAF12 agonist: 21*; DAX1 inh-1: 6.1*; hcDAF12 agonist: 1; DAX1 conf: 7.1*; SF1 AF2mut Luc: 5.1*; hgDAF12 ag: 16*; LXR ag 2: 0

Results for Cc1ccc(Cc2c(-c3ccc(Cl)cc3)nc3ccc(Cl)cn23)cc1 ?
ssDAF-12 act: 0; hgDAF12 agonist: 4; DAX1 inh-1: 2; hcDAF12 agonist: -1; DAX1 inh-2: 3

Results for O=C(Nc1ccc2oc(-c3ccccc3F)nc2c1)c1ncn[nH]1 ?
ssDAF-12 act: 1; hgDAF12 agonist: 19*; DAX1 inh-1: 5.0*; hcDAF12 agonist: 6.4*; DAX1 inh-2: 0; DAX1 conf: 9.3*; SF1 AF2mut Luc: 5.3*; hgDAF12 ag: 19*; LXR ag 2: 1

How did Cc1ccc(-n2c(SCC(=O)Nc3ccc(S(=O)(=O)Nc4cc(C)nc(C)n4)cc3)nnc2-c2ccncc2)cc1 do in these assays?
ssDAF-12 act: -2; hgDAF12 agonist: 3; DAX1 inh-1: 0; hcDAF12 agonist: -1

How did CCCc1cc(C(=O)NCc2ccccc2)no1 do in these assays?
ssDAF-12 act: 0; hgDAF12 agonist: 5; DAX1 inh-1: 2; hcDAF12 agonist: 2; DAX1 inh-2: 1

Results for COc1ccc2nc(N3CCOCC3)cc(C)c2c1 ?
ssDAF-12 act: 0; hgDAF12 agonist: 17*; DAX1 inh-1: 5.8*; hcDAF12 agonist: 4; DAX1 inh-2: 2; DAX1 conf: 12*; SF1 AF2mut Luc: 6.3*; hgDAF12 ag: 14*; LXR ag 2: 1

Results for CC(O)CNC(=O)C1CCN(Cc2ccc(OCc3ccccc3)cc2)CC1 (stereo unspecified) ?
ssDAF-12 act: -1; hgDAF12 agonist: 7; DAX1 inh-1: 1; hcDAF12 agonist: 0; DAX1 inh-2: 4

How did CCC(C)N(C(=O)c1ccc(CNC(=O)c2cccc(Br)c2)cc1)C(C)CC (stereo unspecified) do in these assays?
ssDAF-12 act: -2; hgDAF12 agonist: -4; DAX1 inh-1: -1; hcDAF12 agonist: -2

What do the screens show for `CC1(C)CC(=O)c2cnc(NC3CC3)nc2C1`?
ssDAF-12 act: -2; hgDAF12 agonist: 2; DAX1 inh-1: 0; hcDAF12 agonist: 3; DAX1 inh-2: 0

What do the screens show for `Cc1ccc(Nc2nc3ccccc3s2)cc1`?
ssDAF-12 act: 2.4*; hgDAF12 agonist: 26*; DAX1 inh-1: 4.7*; hcDAF12 agonist: 9.7*; DAX1 inh-2: 3; DAX1 conf: 15*; SF1 AF2mut Luc: 7.3*; LXRb hcDAF ctr: 2; hcDAF12 conf: 7.9*; hgDAF12 ag: 24*; LXR ag 2: 1
